# Screens: PubChem BioAssay, National Center for Advancing Translational Sciences (NCATS)
# MCF10A rereplic: induces DNA re-replication in MCF 10a normal breast cells; AID 624296; Potency, µM (titrated, usually from 46.1 µM), usual class: activators; MCF 10A DNA re-replication, Hoechst nuclear intensity, 48 h; hit rate 2.9% among 350,000; note: nearly all actives have a fitted effect of over 50% in size
# BCR signal inh: inhibitors of chronic active B-cell receptor signaling; Potency, µM (top dose mostly 46.1 µM), most hits filed as inhibitors; ABC-DLBCL IkBa-CBG/CBR reporter, luminescence ratio, 4 h; hit rate 0.05% among 340,000; active = well fitted inhibition curve with a large enough effect in the signal ratio, with a control signal flat, not every such curve was filed as active; inconclusive = small, poorly fitted or top-dose-only effect, or effect the other way, or a change in a side signal; the % refers to the signal ratio
#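 Doxycycline induced both beetle luciferases in TMD8 lymphoma cells; IKK-driven degradation limits the IkappaBalpha-fused green signal, while red luminescence normalises for cell number and nonspecific effects. Compounds tested up to 46 uM, 4 hrs.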
# Gal4-VP16 FLuc: inhibits Gal4-VP16 luciferase reporter, ROR gamma counter-screen. Drosophila S2 Gal4-VP16 UAS-luciferase, luminescence, 20 h. Potency, µM (highest dose often 53.6 µM), usual class: inhibitors. hit rate 3.5% among 310,000;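 note: Gal4-VP16 expression switched on by copper sulfate through the metallothionein promoter; nearly all actives have a fitted effect of over 50% in size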
# Giardia killer: kills Giardia lamblia; activity change, % at 7.66 µM, hits read low; AID 540267; hit rate 0.15% among 340,000; Giardia lamblia trophozoite viability; in the data active = activity change below about -80%; inconclusive = between about -30% and that limit;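 note: parasites exposed to compound for two days anaerobically before the ATP read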
#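 Anaerobic 48 hrs incubation at 37 deg C of 100 trophozoites/well with test compounds; ATPLite 1-Step luminescence, 15-30 min RT, reports cellular ATP as viability.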
# RORg inh: inhibitors of mouse ROR gamma transcriptional activity. hit rate 5.4% among 310,000. P51450. Potency, µM (highest dose often 53.6 µM), actives largely listed as inhibitors. Drosophila S2 Gal4-RORgamma UAS-luciferase reporter, 20 h; note: nearly all actives have a fitted effect of over 60% in size
# Target sequence (P51450 whole entry, looked up, the tested form may be a part): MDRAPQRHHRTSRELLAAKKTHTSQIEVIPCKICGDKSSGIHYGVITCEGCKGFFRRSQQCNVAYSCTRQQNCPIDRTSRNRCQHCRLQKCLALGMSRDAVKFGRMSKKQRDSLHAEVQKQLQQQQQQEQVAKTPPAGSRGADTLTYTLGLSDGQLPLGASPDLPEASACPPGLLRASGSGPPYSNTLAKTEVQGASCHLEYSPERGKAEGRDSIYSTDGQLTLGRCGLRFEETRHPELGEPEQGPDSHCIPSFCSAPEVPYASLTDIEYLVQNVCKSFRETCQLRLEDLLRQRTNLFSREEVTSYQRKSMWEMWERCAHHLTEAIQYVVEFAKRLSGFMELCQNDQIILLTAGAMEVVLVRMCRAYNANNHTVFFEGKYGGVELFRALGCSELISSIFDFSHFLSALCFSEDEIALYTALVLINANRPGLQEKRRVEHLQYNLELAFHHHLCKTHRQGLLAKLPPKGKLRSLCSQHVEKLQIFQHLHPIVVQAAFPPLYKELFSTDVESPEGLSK
#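 A Gal4/UAS one-hybrid system in insect cells: metallothionein-promoter Gal4–ROR gamma fusion plus Photinus luciferase reporter. Copper sulfate 700 uM final, 20 hr ambient incubation, luminescent detection after 10 min with reagent.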
# SW480 rerep: DNA re-replication induction in SW480 cells; AID 624297; SW480 DNA re-replication, Hoechst DNA content imaging, 48 h; hit rate 1.8% among 340,000; Potency, µM (titrated, usually from 46.1 µM), hits mostly activators; note: nearly all actives have a fitted effect of over 55% in size
#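 Image-based DNA-content assay: after two days of treatment, nuclei were labelled with the DNA dye Hoechst and imaged, and hits were compounds raising the count of nuclei showing high fluorescence intensity.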
# Numbers stand for hits; n = inactive; u = inconclusive; x = not tested or not shown; [ ] = another dose, or the depositor's remark. Most compounds without a hit are left out; they make up all but 8.3% or so of the library. Unless noted, calls come from the whole dose curve; as a rule, active = well fitted curve in the direction sought with a large enough effect; inconclusive = small, poorly fitted or top-dose-only effect, or another doubt; inactive = no such curve, though single readings can be large; an effect the other way counts as inactive or inconclusive.
SMILES,MCF10A rereplic,BCR signal inh,Gal4-VP16 FLuc,Giardia killer,RORg inh,SW480 rerep
O=C1NC(=O)C(=Cc2ccccc2OCCOc2ccc([N+](=O)[O-])cc2)C(=O)N1,18µM,u,n,n,n,u
O=[N+]([O-])c1ccc2c3c(cccc13)CC2,x,x,n,x,n,x
Oc1c(Cl)c(Cl)c(Cl)c(Cl)c1Cl,8.2µM,x,u,n,u,n
Cc1cccc(N=C2c3cc([N+](=O)[O-])ccc3-c3c2cc([N+](=O)[O-])cc3[N+](=O)[O-])c1,18µM,x,x,n,x,18µM
COc1ccc(NC(=O)c2c(C)nn(Cc3ccccc3Cl)c2Cl)cc1Cl,16µM,u,n,n,n,n
COc1ccc(OCC(=O)Nc2ccc(Cl)cc2C(=O)c2ccccc2)cc1,n,n,n,n,n,n
CCOc1cccc(/C=N/NC(=O)c2ccc3c(c2)OCCO3)c1O,n,u,0.63µM,n,0.4µM,u
N#Cc1cc2c(nc1SCC(=O)Nc1cc(Cl)ccc1Cl)C1CCN2CC1,0.58µM,n,n,n,u,u
COc1ccc(C(=O)OC2CCN(C)CC2)cc1,n,n,n,n,12.6µM,n
CC(C)C(=O)Nc1ccc(C(=O)NCc2cccnc2)cc1,n,n,n,n,n,0.517µM
COc1ccc(CC2NCC(O)C2OC(C)=O)cc1 (stereo not given),u,x,0.079µM,u,u,n
COCCCNC(=O)c1c(NC(=O)c2ccccc2)n(Cc2ccccc2)c2nc3ccccc3nc12,u,x,x,n,x,1.3µM
CCOP(=O)(OCC)C(NC(=O)c1ccccc1)=C(Cl)Cl,n,n,n,n,n,u
Cc1ccc(/C=C2\C(=O)NC(=S)N(c3ccccc3F)C2=O)s1,5.8µM,u,u,n,u,u
O=C(Cl)c1ccccc1F,x,x,n,x,n,x
C1=NCCc2c1[nH]c1ccccc21,16µM,x,x,n,x,4.1µM
CCCNC(=O)c1c(N)n(CC2CCCO2)c2nc3ccccc3nc12 (stereo not given),18.4µM,u,6.31µM,n,u,16.4µM
Cc1nccc2c1[nH]c1ccc(Br)cc12,n,u,x,n,x,n
NCCc1c[nH]c2ccc(OCc3ccccc3)cc12,u,n,n,n,n,u
O=C1NC(=O)N(c2ccc3c(c2)OCO3)C(=O)/C1=C\c1ccc(-c2ccccc2C(=O)O)o1,n,n,n,n,n,n
Nc1ccc2c3c(cccc13)CC2,16.4µM,u,n,n,n,16.4µM
FC(F)(F)c1cccc(-c2nc3nc(Cl)c(Cl)nc3[nH]2)c1,u,u,5.62µM,n,10µM,u
Cc1cc(OCC(=O)N[C@@H](Cc2ccccc2)C(=O)O)c2c3c(c(=O)oc2c1)CCCC3,n,u,n,n,n,n
Cc1nn(C)cc1/C=C1/CC2C3CC=C4CC(O)CCC4(C)C3CCC2(C)C1=O (stereo not given),u,x,x,n,x,n
O=c1[nH]c(=O)n(-c2ccccc2)c(O)c1/C=C1/C(c2ccccc2)=Nc2ccccc21,2.1µM,u,u,n,n,u
SMILES,MCF10A rereplic,BCR signal inh,Gal4-VP16 FLuc,Giardia killer,RORg inh,SW480 rerep
COCCCn1c(N)c(C(=O)NCCC(C)C)c2nc3ccccc3nc21,u,u,n,n,n,u
CCOCCCn1c(N)c(C(=O)Nc2sc3c(c2C(=O)OC)CCCC3)c2nc3ccccc3nc21,n,n,11µM,n,u,n
COc1cc(C(O)P(=O)(OCC(C)C)c2ccc(N(C)C)cc2)cc(OC)c1OC (stereo not given),n,u,n,n,n,n
CCCNC(=O)C(Cc1ccc(C(F)(F)P(=O)(OCC)OCC)cc1)NC(=O)c1ccc(C#N)cc1 (stereo not given),n,u,x,n,x,n
COc1ccc(C(=O)NC(=S)NNC(=O)c2cccnc2)cc1,n,n,n,n,16µM,n
N#Cc1cc2c(nc1SCC(=O)Nc1ccc(Cl)cc1)C1CCN2CC1,n,n,n,n,n,u
CCOC(=O)C1=C(O)/C(=C/c2ccc(-c3ccccc3C(=O)O)o2)SC1=Nc1ccc(C)cc1,13µM,u,n,n,n,u
ClCCN(CCCl)c1ccc(C=NNc2ncccn2)cc1,u,x,x,n,x,u
CCCCn1c(N)c(C(=O)NCc2cccs2)c2nc3ccccc3nc21,1.2µM,u,n,n,n,3.3µM
FC(Cl)(Cl)Cl,x,x,n,x,n,x
O=C1c2ccc3c4c(ccc(c24)C(=O)N1c1cccc(O)c1)C(=O)N(c1cccc(O)c1)C3=O,13µM,u,u,n,u,2.59µM
CC(C)(C)c1nc(N2CCN(C(=O)c3ccco3)CC2)c2nnn(Cc3ccccc3Cl)c2n1,18µM,n,u,n,u,n
CC1=C[C@H]2[C@]3(O)C(C=C(CO)C[C@]2(O)C1=O)[C@@H]1C(C)(C)[C@]1(O)[C@H](O)[C@H]3C (stereo not given in full),x,x,n,x,n,x
CCOC(=O)C/C(C)=N/NC(=O)COc1ccccc1C,u,n,u,n,14.1µM,n
CCOP(=O)(c1ccc(N(C)C)cc1)C(O)c1ccccc1F (stereo not given),n,u,n,n,n,n
Cc1ccccc1C(=O)N1Cc2cnnn2-c2ccccc2C1C#N (stereo not given),n,x,x,n,x,n[9.22 µM]
Nc1c(C(=O)OC2CCCCC2)c2nc3ccccc3nc2n1CC1CCCO1 (stereo not given),u,n,n,n,11.2µM,u
C1=C(c2c[nH]c3ccccc23)CCN(Cc2ccccc2)C1,16.4µM,n,n,n,n,13µM
N#Cc1ncc(N=Cc2ccc(N(CCCl)CCCl)cc2)s1,21µM,x,x,n,x,u
Nc1ccc([N+](=O)[O-])cc1[N+](=O)[O-],x,x,n,x,n,x
N#CC1=C(N)Oc2c(c(=O)sc3ccccc23)C1c1cccnc1 (stereo not given),8.2µM,n,n,n,n,15µM
O=c1[nH]c(O)c(C=Nc2ccc(Cl)cc2Cl)c(=O)[nH]1,n,u,n,n,n,n
COP(=S)(OC)Oc1ccc([N+](=O)[O-])c(C)c1,x,x,n,x,n,x
CC12CCC3C(CC=C4CC(O)CCC43C)C1C/C(=C\c1ccccc1F)C2=O (stereo not given),6.5µM,n,n,n,u,n
CCOc1c(Cl)cc(CNCCc2c[nH]c3ccccc23)cc1OC,18µM,n,u,n,u,u
COc1ccc(-n2c(/C=C/c3ccc(O)c(OC)c3)nc3ccccc3c2=O)cc1,u,u,n,n,n,u
Oc1c(Br)cc(Br)cc1Oc1ccc(Br)cc1Br,5.8µM,u,n,x,u,n
COc1ccc(C[C@H]2NC[C@H](O)[C@@H]2OC(C)=O)cc1,x,x,35µM,x,u,x
